The list is not random: actives were taken first. Their share in the collection is about 1.1%.
AmpC detergent: blocks E. coli AmpC beta-lactamase in detergent assay; actives 0.041% (n = 370,000); AmpC hydrolysis of nitrocefin, absorbance 480 nm, 0.01% Triton; Potency, µM (highest dose often 114 µM), for inactives: at the highest dose activity change, negative = inhibition, usual class: inhibitors; P00811;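 also: 0% = no-compound wells and -100% = no-enzyme wells; nearly all actives have a fitted effect of over 25% in size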
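20 mM phosphate pH 7.0 + 0.01% (detergent screen) or 0.0001% Triton X-100; 5.3 nM AmpC reagent; cpd preinc 15 min RT; nitrocefin (800 uM stock) to start; A480 q20 s × 4 min; Activity was normalised to no-enzyme and no-compound control wells.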
Giardia FBPA inh-1: blocks Giardia fructose-bisphosphate aldolase activity. A8B2U2. AID 2451. Potency, µM (highest dose often 59.6 µM), inactives show at the top dose activity, negative = inhibition, actives largely listed as inhibitors. actives 0.71% (n = 290,000). purified Giardia FBPA; also: % is scaled to controls: 0 for no effect and ±100 for the full control effect; nearly all actives have a fitted effect of over 55% in size
Target sequence (A8B2U2 whole entry, looked up): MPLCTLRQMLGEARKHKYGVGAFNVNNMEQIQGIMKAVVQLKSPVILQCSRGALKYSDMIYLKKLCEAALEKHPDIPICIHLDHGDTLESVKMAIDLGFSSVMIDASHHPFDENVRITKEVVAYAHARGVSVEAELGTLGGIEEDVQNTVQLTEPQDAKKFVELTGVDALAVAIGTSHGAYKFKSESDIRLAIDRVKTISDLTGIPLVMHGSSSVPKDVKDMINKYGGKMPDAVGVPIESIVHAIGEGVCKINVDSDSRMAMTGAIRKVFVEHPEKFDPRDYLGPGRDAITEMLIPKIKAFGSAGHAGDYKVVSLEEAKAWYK
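40 nM FBPA preincubated 10 min at RT with compound (up to 57.5 uM final), then substrate plus GAPDH/TPI/NAD/arsenate coupling and diaphorase/resazurin added. Fluorescence read after 20 min at RT, 525/598 nm.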
SARS PLP yeast: SARS-CoV PLP inhibition in yeast; S. cerevisiae expressing SARS-CoV PLpro, growth rescue; Potency, µM (top dose mostly 32.9 µM), without a hit: top-dose activity, positive = growth rescue, usual class: activators; actives 0.19% (n = 330,000); AID 485353; calls by dose curve; also: 0% is about no effect; nearly all actives have a fitted effect of over 55% in size
AmpC no deterg: AmpC beta-lactamase inhibition without detergent. AmpC nitrocefin hydrolysis, absorbance 480 nm, 0.0001% Triton. Potency, µM (series often up to 57.1 µM), without a hit: at the top dose activity change, negative = inhibition, most hits filed as inhibitors. actives 0.52% (n = 330,000);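 also: plate controls were no compound for no effect and no enzyme for full effect; nearly all actives have a fitted effect of over 20% in size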
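20 mM phosphate pH 7.0 + 0.01% (detergent screen) or 0.0001% Triton X-100; 5.3 nM AmpC reagent; cpd preinc 15 min RT; nitrocefin (800 uM stock) to start; A480 q20 s × 4 min; Activity was normalised to no-enzyme and no-compound control wells.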
Giardia growth: blocks growth of Giardia lamblia trophozoites. Potency, µM (top dose mostly 57.5 µM), without a hit: at the top dose activity change, negative = inhibition, usual class: inhibitors. actives 5% (n = 1,500). Giardia lamblia trophozoite growth inhibition. shares compounds with Giardia FBPA inh-1. AID 2785;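 also: trophozoites exposed to compound for 48 h at 37 °C; % is scaled to controls: 0 for no effect and ±100 for the full control effect; nearly all actives have a fitted effect of over 70% in size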
Mammal cell tox: toxic to mammalian cells in Giardia aldolase counter-screen | shares compounds with Giardia FBPA inh-1 | mammalian cell viability counter-screen, qHTS | Potency, µM (titrated, usually from 57.5 µM), for the others: top-dose viability change, negative = toxicity, hits mostly inhibitors | actives 4% (n = 1,500);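 also: Chinese hamster ovary cells used as mammalian cytotoxicity surrogate; viability measured as cellular ATP by luminescence; compound exposure lasted 48 h before reading; % is scaled to controls: 0 for no effect and ±100 for the full control effect; nearly all actives have a fitted effect of over 60% in size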
Giardia FBPA inh-2: confirmation of Giardia fructose-bisphosphate aldolase inhibitors; shares compounds with Giardia FBPA inh-1; purified Giardia aldolase enzyme activity, qHTS; Potency, µM (top dose mostly 57.5 µM), for the others: at the highest dose activity change, negative = inhibition, most hits filed as inhibitors; actives 5% (n = 1,500); AID 2787; also: % is scaled to controls: 0 for no effect and ±100 for the full control effect; nearly all actives have a fitted effect of over 45% in size
Rabbit aldolase: blocks rabbit muscle aldolase in Giardia aldolase selectivity test | AID 2794 | Rabbit muscle FBPA enzyme inhibition, selectivity counter-screen | shares compounds with Giardia FBPA inh-1 | Potency, µM (highest dose often 57.5 µM), for inactives: at the top dose activity, negative = inhibition, usual class: inhibitors | actives 4% (n = 1,500); also: % is scaled to controls: 0 for no effect and ±100 for the full control effect; nearly all actives have a fitted effect of over 60% in size
Target sequence (P00883 whole entry, looked up): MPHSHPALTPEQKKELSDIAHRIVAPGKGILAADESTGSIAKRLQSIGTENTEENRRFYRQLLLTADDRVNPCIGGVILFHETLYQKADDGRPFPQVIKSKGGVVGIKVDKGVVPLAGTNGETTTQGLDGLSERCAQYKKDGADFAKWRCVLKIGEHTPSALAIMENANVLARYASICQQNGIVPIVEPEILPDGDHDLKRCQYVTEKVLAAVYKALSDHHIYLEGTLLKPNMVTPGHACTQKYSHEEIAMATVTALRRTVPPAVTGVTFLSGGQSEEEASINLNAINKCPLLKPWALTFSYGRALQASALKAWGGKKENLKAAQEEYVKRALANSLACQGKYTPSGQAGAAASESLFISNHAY
GAPDH coupling: counter-screen for Giardia aldolase inhibitors: GAPDH coupling enzyme; GAPDH coupling enzyme counterscreen, biochemical, qHTS; shares compounds with Giardia FBPA inh-1; actives 6% (n = 1,500); Potency, µM (top dose mostly 57.5 µM), without a hit: at the top dose activity change, negative = inhibition, actives largely listed as inhibitors; also: % is scaled to controls: 0 for no effect and ±100 for the full control effect; nearly all actives have a fitted effect of over 55% in size
The depositor's hits bear a star; ? = inconclusive; · = not tested or not shown; ! = not active in a repeat; [ ] = remark or other dose. Unless noted, calls follow the shape of the dose curve; as a rule, active = well fitted curve in the direction sought with a large enough effect; inconclusive = small, poorly fitted or top-dose-only effect, or another doubt; inactive = no such curve, though single readings can be large; an effect the other way counts as inactive or inconclusive. Potency is read from the fitted curve at half-maximal effect.

SMILES	AmpC detergent	Giardia FBPA inh-1	SARS PLP yeast	AmpC no deterg	Giardia growth	Mammal cell tox	Giardia FBPA inh-2	Rabbit aldolase	GAPDH coupling
CN1CCN(c2ccc([N+](=O)[O-])c(NCc3ccco3)c2)CC1	0%	0%	3%	?	·	·	·	·	·
O=C(O)c1cc(Br)ccn1	5%	16µM*	-1%	-35%	-8%[10.4 µM]	9%	1%	0%	4%
CCOC(=O)c1scc(-c2ccccc2)c1S(=O)(=O)Nc1ccc(N(C)C)cc1	7%	·	·	·	·	·	·	·	·
CC(=O)NC(=S)Nc1ccc(NC(=S)NC(=O)/C=C/c2ccco2)cc1	0%	-9%	0%	-51%	·	·	·	·	·
CCc1nnc(N/N=C/c2cccs2)n1N	-7%	5µM*	-2%	-30%	?	?	13µM*	13µM*	13µM*
Cc1cc(C)n(CC(=O)NC2C(=O)N3C(C(=O)O)=C(CSc4nnc(C)s4)CSC23)n1 (configuration not stated)	0%	13µM*	-3%	-5%	3%	-2%	-1%	6%	1%
COc1ccc(-c2ccc(CCC(=O)O)n2CC(=O)Nc2cccc(C(F)(F)F)c2)cc1	-5%	·	·	·	·	·	·	·	·
COc1ccc(-n2c(-c3ccco3)n[nH]c2=S)cc1	-13%	2%	3%	-2%	·	·	·	·	·
COc1cc(NC(C)CCc2ccccc2)cc(OC)c1OC (configuration not stated)	-10%	13µM*	3%	-23%	-10%[10.4 µM]	-25%	?	?	?
CCn1c(=O)cc(OCC(=O)N2CCN(c3ccc(C)cc3)C(C)C2)c2ccccc21 (configuration not stated)	19%	·	·	·	·	·	·	·	·
NC(=S)N/N=C1\c2ccccc2-c2c(C(=O)O)cccc21	-2%	4µM*	16%	-42%	4%[10.4 µM]	2%	6%	3%	11%
CCCc1nc2ccccc2c(NC(=O)CN(CC)CC)c1CC	2%	16µM*	-1%	-5%	7%[10.4 µM]	9%	-2%	8%	11%
Cc1ccc(C(=O)c2no[n+]([O-])c2C(=O)c2ccc(C)cc2)cc1	?	16µM*	-139%	-52%	-5%	-2%	-7%	?	-27%
O=C(NC(=S)N(CCO)Cc1ccccc1)c1cc(Br)ccc1Cl	1%	16µM*	0%	-34%	12%[10.4 µM]	4%	10%	11%	17%
O=C1C2C(c3ccccc3)CC=CC2C(c2ccc3ccccc3c2)N1Cc1ccccc1 (configuration not stated)	·	0%	·	·	·	·	·	·	·
Cc1nnc(SCC2=C(C(=O)O)N3C(=O)C(NC(=O)c4cccc(F)c4F)C3SC2)s1 (configuration not stated)	2%	14µM*	0%	-17%	5%[10.4 µM]	-6%	1%	-6%	6%
CCOC(=O)c1ccc(NC(=O)CC2C(=O)N(c3ccc(F)cc3)C(=O)N2Cc2ccc3c(c2)OCO3)cc1 (configuration not stated)	12%	·	·	·	·	·	·	·	·
CC(C)CC(=O)N1CCN(Cc2ccc(C(F)(F)F)cc2)CC1	-7%	32µM*	-15%	165%	-23%	-22%	6%	-5%	-13%
CCOC(=O)C1CCCN(Cc2ccc(OCc3ccccc3)cc2)C1 (configuration not stated)	-7%	28µM*	-3%	111%	1%[10.4 µM]	21%	12%	8%	-7%
CCn1c(CSc2nnc(-c3ccncc3)n2CCOC)nc2cc(C(=O)O)ccc21	0%	?	0%	-17%	·	·	·	·	·
Cn1c(=O)[nH]c(=O)c2c1nc(SCC(=O)O)n2Cc1ccccc1	4%	14µM*	0%	-14%	-26%	7%	5%	8%	9%
O=C(N=Nc1c(O)[nH]c2ccccc12)c1cccc(S(=O)(=O)N2CCCCC2)c1	0%	-6%	-11%	-2%	·	·	·	·	·
COc1ccccc1C(=O)Nc1cc2c(cc1N1CCCCC1)n(C)c(=O)n2C	1%	·	·	·	·	·	·	·	·
N#Cc1ccsc1NC(=O)c1ccccn1	-11%	20µM*	-4%	-10%	10µM*	-8%	-11%	-2%	-6%
CCC(C)NCCOc1cc(C)cc(C)c1C (configuration not stated)	2%	16µM*	0%	-10%	21%	1%	5%	3%	8%
SMILES	AmpC detergent	Giardia FBPA inh-1	SARS PLP yeast	AmpC no deterg	Giardia growth	Mammal cell tox	Giardia FBPA inh-2	Rabbit aldolase	GAPDH coupling
Cc1ccc(C)c(NC(=S)Nc2ncccc2C)c1	4%	?	-1%	-8%	·	·	·	·	·
Cc1cccc(C(=O)OCCN2CCOCC2)c1	-16%	14µM*	4%	5%	?	2%	3%	9%	9%
CCn1ncc(NC(=S)Nc2ccc(OC)c(OC)c2)c1C(N)=O	4%	16µM*	0%	-29%	-30%	-6%	-15%	-5%	-5%
Cc1cccnc1NC(=S)Nc1ccc(F)cc1F	-1%	20µM*	1%	-12%	?	6%	-3%	12%	-6%
CCOC(=O)C1CCCN(CC(=O)c2ccc(F)cc2)C1 (configuration not stated)	-2%	16µM*	1%	-15%	5%	5%	4%	5%	17%
CCN1CCN(CC(=O)Nc2ccc(OC(F)(F)F)cc2)CC1	-16%	18µM*	0%	0%	83%	4%	3%	7%	-11%
Nc1c2c(nc3ccc(Br)cc13)N(C1CCCCC1)CC2	-15%	18µM*	-2%	-28%	5µM*	-28%	-4%	-4%	-10%
Cc1nc(=S)n(-c2ccccc2)[nH]1	-1%	-24%	0%	-15%	·	·	·	·	·
Nc1c2c(nc3ccccc13)N(C1CCCCC1)CC2	-8%	?	2%	-31%	·	·	·	·	·
C/C(=N\NC(=O)c1nn(C)c(C)c1Br)c1cccc(NC(=O)c2ccoc2C)c1	?	3%	-8%	32µM*	·	·	·	·	·
O=C(Cn1ncc2ccc(Cl)cc21)NCc1ccc(F)cc1	26%	·	·	·	·	·	·	·	·
Cc1cc(C)c2nc(N(Cc3cccnc3)C(=O)c3cccs3)sc2c1	3%	·	·	·	·	·	·	·	·
Nc1nnnn1CC(=O)N/N=C/C=C/c1ccccc1	0%	1%	0%	-25%	·	·	·	·	·
CC1=Nc2cc(C(=O)NCCc3ccc(Cl)cc3)ccc2Sc2c(C)ccc(C)c21	9%	·	·	·	·	·	·	·	·
CCN(CC)CC(=O)Nc1cc(N(C)C)nc2ccccc12	3%	5.6µM*	0%	-15%	?	-1%	5%	5%	15%
CCSC1=N/C(=C\c2ccc(-c3ccccc3[N+](=O)[O-])o2)C(=O)S1	6%	?	13%	-33%	6%[38.3 µM]	-19%	-20%	-5%	-18%
